Test results reported in PubChem BioAssay AID1851 (National Center for Advancing Translational Sciences (NCATS), 2009).
The campaign covered roughly 16,000 compounds. About 5,100 (32%) were called active. Roughly 25% stayed inconclusive and do not appear here. Calls come from the whole dose curve; as a rule, active = well fitted curve in the direction sought with a large enough effect; inconclusive = small, poorly fitted or top-dose-only effect, or effect the other way; inactive = no such curve, though single readings can be large or run the other way. This is one part of the list.
% is set by controls: 0 for no effect and ±100 for the full control effect.

These molecules were tested against Cytochrome P450 3A4 (Homo sapiens) (UniProt P08684) (assay: Cytochrome panel assay with activity outcomes). Conditions: recombinant CYP, pro-luciferin dealkylation, luminescence, p450-cyp3a4; series mostly up to 57.1 µM.
Cytochrome P450 3A4 (Homo sapiens), sequence (P08684 whole entry, looked up): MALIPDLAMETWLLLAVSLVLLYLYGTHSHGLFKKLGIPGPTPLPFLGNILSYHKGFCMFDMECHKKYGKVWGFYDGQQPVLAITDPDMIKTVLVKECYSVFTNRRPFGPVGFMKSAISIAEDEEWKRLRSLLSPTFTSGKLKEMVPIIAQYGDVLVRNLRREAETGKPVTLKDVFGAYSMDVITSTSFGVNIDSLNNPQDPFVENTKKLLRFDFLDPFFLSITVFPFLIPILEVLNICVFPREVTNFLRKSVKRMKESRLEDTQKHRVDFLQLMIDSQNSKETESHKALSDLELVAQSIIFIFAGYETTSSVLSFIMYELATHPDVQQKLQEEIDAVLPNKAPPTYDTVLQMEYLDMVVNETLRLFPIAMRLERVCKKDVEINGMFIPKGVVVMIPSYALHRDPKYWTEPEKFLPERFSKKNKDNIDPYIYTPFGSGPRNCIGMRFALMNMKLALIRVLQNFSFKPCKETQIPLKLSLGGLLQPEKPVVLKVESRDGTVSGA
CCn1c(SCc2ccc(Cl)cc2Cl)nc2nc3c(cc2c1=O)CCCC3 was tested, and the AC50 was 8.91 µM (active).
CC(=O)OC[C@@H]1O[C@@H](O/N=C2/C[C@@H](O)[C@@H](O)[C@@H]3[C@H]4C(=O)N(c5ccc(F)cc5F)C(=O)[C@@H]4CC[C@@H]23)[C@H](OC(C)=O)[C@H](OC(C)=O)[C@@H]1OC(C)=O was tested, and the activity, negative = inhibition was -27.1% [at 11.4 µM] (inactive).
With COC(=O)C1=C(C)NC(=O)NC1c1ccsc1 (stereo unspecified) the AC50 was “inactive”.
In the case of O=C(NCCCN1CCN(Cc2ccccc2)CC1)C1CCN(S(=O)(=O)N2CCCC2)CC1, the AC50 is reported as “inactive”.
CCOC(=O)NNC1CC(=O)N(c2ccc(OC)cc2)C1=O (stereo unspecified) was tested, and the AC50 was “inactive”.
In the case of CS(=O)(=O)N(Cc1cc2ccccc2[nH]c1=O)C1CCCCC1, the AC50 is reported as 2.24 µM (active).
For CC(C)(C)c1onc(OCP(=O)(O)O)c1C[C@@H](N)C(=O)O, the AC50 was “inactive”.
With Cc1cccc2cc(CN(Cc3ccccc3)C(=O)c3cccc(F)c3)c(Cl)nc12 the AC50 was 8.91 µM (active).
For COc1ccc(C(C(=O)NCc2ccccc2)N(Cc2cccs2)C(=O)c2cnccn2)cc1 (stereo unspecified), the AC50 was 0.708 µM (active).
With CS(=O)(=O)Nc1cccc(-c2cncnc2Nc2ccc(F)cc2)c1 the AC50 was 0.316 µM (active).
With COc1cccc(C(=O)n2c(SC)nc3cc4c(cc32)OCCO4)c1 the AC50 was “inactive”.
Clc1ccc(-c2nnc(-c3cccc4ccccc34)o2)cc1Cl was tested, and the activity, negative = inhibition was -4.35% [at 11.4 µM] (inactive).
With CC(C)NC[C@H](O)c1ccc(NS(C)(=O)=O)cc1 the AC50 was “inactive”.
With N[C@H](C(=O)O)c1ccc(O)c(C(=O)O)c1 the AC50 was “inactive”.
In the case of COC(=O)C(C)Sc1ccc2nnc(-c3ccc(F)cc3)n2n1 (stereo unspecified), the AC50 is reported as “inactive”.
In the case of O=C(Nc1ccccc1N1CCOCC1)c1ccc([N+](=O)[O-])cc1, the AC50 is reported as “inactive”.
For CCN1CCC[C@H]1CNC(=O)c1cc(S(N)(=O)=O)ccc1OC, the AC50 was “inactive”.
With CCN(CC)c1ccc(N2C(=O)/C(=C/c3cccnc3)SC2=S)cc1 the AC50 was 5.62 µM (active).
With Cc1ccc(C(=O)c2cn(-c3ccc(F)c(Cl)c3)nn2)cc1 the AC50 was “inactive”.
O=C1NC(=S)N/C1=C/c1cccc([N+](=O)[O-])c1O was tested, and the AC50 was “inactive”.
In the case of Cc1c(/N=C/c2ccco2)n(Cc2ccccc2)c2ccccc12, the AC50 is reported as 7.08 µM (active).
With Nc1nc2c(c(=O)[nH]1)N(C=O)[C@H](CNc1ccc(C(=O)N[C@@H](CCC(=O)O)C(=O)O)cc1)CN2 the AC50 was “inactive”.
In the case of CC1(C)[C@@H]2CC[C@]1(C)[C@@H](OC(=O)CSC#N)C2, the activity, negative = inhibition is reported as -20.6% [at 11.4 µM] (inactive).
For COc1ccc(-n2c(C)n[nH]c2=O)cc1, the AC50 was “inactive”.
In the case of O=C(O)Cc1cc(I)c(Oc2ccc(O)c(I)c2)c(I)c1, the AC50 is reported as “inactive”.
With N#Cc1cccc(-c2ccc3ncnc(NCc4cccs4)c3c2)c1 the AC50 was 3.16 µM (active).
In the case of O=C(O)[C@@H]1CCCNC1, the AC50 is reported as “inactive”.
Oc1cc(O)c2c(c1)O[C@H](c1ccc(O)c(O)c1)[C@@H](O)[C@@H]2c1c(O)cc(O)c2c1O[C@@H](c1ccc(O)c(O)c1)[C@H](O)C2 was tested, and the activity, negative = inhibition was -13.1% [at 11.4 µM] (inactive).
For CCCCOC(=O)Nc1ccc(C)c(Cl)c1, the AC50 was “inactive”.
With O=C(O)CCCCCCCC(=O)O the AC50 was “inactive”.
In the case of O=C(NCC(c1cccnc1)N1CCOCC1)Nc1ccccc1 (stereo unspecified), the AC50 is reported as 14.1 µM (active).
For COc1ccc(NC(=O)CSc2nc3ccccc3c(=O)n2CCC(=O)N2CCCCC2)cc1, the AC50 was 2 µM (active).
C[C@@H]1O[C@@H](O)[C@@H](O)[C@H](O)[C@H]1O was tested, and the activity, negative = inhibition was -3.34% [at 11.4 µM] (inactive).
In the case of O=C(Nc1cccc(C(=O)Nc2ccc(S(=O)(=O)O)c3cc(S(=O)(=O)O)cc(S(=O)(=O)O)c23)c1)Nc1cccc(C(=O)Nc2ccc(S(=O)(=O)O)c3cc(S(=O)(=O)O)cc(S(=O)(=O)O)c23)c1, the AC50 is reported as “inactive”.
In the case of COCCn1c(=O)c(CCc2ccccc2)nc2cnc(Oc3ccc(OC)cc3)nc21, the AC50 is reported as 3.16 µM (active).
With CC(=O)Nc1ccc(N2C(=O)CC(c3ccccc3)CC2=O)cc1 the activity, negative = inhibition was 1.08% [at 2.29 µM] (inactive).
With O=C(O)[C@@H]1CS[C@@]2(CCCN(Cc3ccccc3)C2)N1 the activity, negative = inhibition was 0.282% [at 11.4 µM] (inactive).
In the case of CCOC(=O)CSc1nc2ccccc2c(=O)n1CC1CCC(C(=O)NCc2ccco2)CC1 (stereo unspecified), the AC50 is reported as 5.01 µM (active).
In the case of C[C@H](O)CO[C@H]1[C@H]2O[C@H]3[C@H](O)[C@@H](O)[C@@H](O[C@H]4[C@H](O)[C@@H](O)[C@@H](O[C@H]5[C@H](O)[C@@H](O)[C@@H](O[C@H]6[C@H](O)[C@@H](OC[C@H](C)O)[C@@H](O[C@H]7[C@H](O)[C@@H](OC[C@H](C)O)[C@@H](O[C@H]8[C@H](O)[C@@H](O)[C@@H](O[C@@H]([C@@H]1O)[C@@H](CO)O2)O[C@@H]8CO)O[C@@H]7CO)O[C@@H]6CO)O[C@@H]5CO)O[C@@H]4CO)O[C@@H]3CO, the AC50 is reported as “inactive”.
Cc1cc(O)c(C(C)C)cc1CN1CCCCC1 was tested, and the activity, negative = inhibition was -7.75% [at 11.4 µM] (inactive).
In the case of COC(=O)C1=C(C)OC(N)=C(C#N)C1C1CCCCC1 (stereo unspecified), the AC50 is reported as 7.08 µM (active).
In the case of CCc1nc2c(c(SC)nn2-c2ccccc2)c(N)c1C(=O)OC, the activity, negative = inhibition is reported as -21.9% [at 11.4 µM] (inactive).
COc1ccc(NC2=NCC(=O)N2Cc2cccs2)cc1 was tested, and the AC50 was 14.1 µM (active).
In the case of COc1ccccc1-c1nc(NC2CC2)c2ccccc2n1, the AC50 is reported as 12.6 µM (active).
Cc1ccccc1-c1nc(Nc2ccncc2)c2ccccc2n1 was tested, and the AC50 was 6.31 µM (active).
For Cc1noc(C)c1-c1nc(Nc2ccncc2)c2ccccc2n1, the AC50 was 0.316 µM (active).
For N[C@@H](C(=O)O)c1ccc(C(=O)O)c(C(=O)O)c1, the AC50 was “inactive”.
With c1nc(NC2CCNCC2)c2cc(-c3ccc4c(c3)OCO4)ccc2n1 the AC50 was 25.1 µM (active).
For Cn1nnnc1SCc1ccccc1[N+](=O)[O-], the activity, negative = inhibition was 3.46% [at 2.29 µM] (inactive).
CC(=O)c1cc2ccccc2oc1=O was tested, and the AC50 was “inactive”.
For COc1cccc2c1OC[C@@H](CO)[C@H]2N(C)C(=O)Nc1ccc(Cl)cc1Cl, the AC50 was 14.1 µM (active).
In the case of OC[C@@H]1O[C@@H](O)[C@H](N=Cc2ccc3c(c2)OCO3)[C@@H](O)[C@@H]1O, the activity, negative = inhibition is reported as -4.87% [at 11.4 µM] (inactive).
In the case of CCc1ccc(N/C(SCc2ccccc2C)=C(/C#N)C(=O)NCc2ccco2)cc1, the AC50 is reported as 6.31 µM (active).
In the case of Cc1ccc(CSc2nc3c(c(SCC(=O)O)n2)CCCC3)cc1, the AC50 is reported as “inactive”.
With COc1ccc(C2CC(=O)CC(=O)C2n2cncn2)cc1 (stereo unspecified) the AC50 was 2.24 µM (active).
For CCn1c(SCC(=O)c2ccc(OC)cc2)nnc1C1CC1, the AC50 was 22.4 µM (active).
With CS(=O)(=O)N1CCC2(CCCN(C(c3ccccc3)c3ccccc3)C2)CC1 the AC50 was 3.98 µM (active).
CCn1c(=O)cc(SCC(=O)Nc2cc(OC)c(OC)c(OC)c2)c2ccccc21 was tested, and the AC50 was 5.01 µM (active).
With Clc1ccc(-c2cc3ccccc3[nH]2)cc1 the AC50 was “inactive”.
In the case of CCCCC1=NN2C(=N)CC(=O)N=C2S1, the AC50 is reported as “inactive”.
For COc1ccc(OC)c(NC(=O)CC(Cc2ccccc2OC)C(=O)O)c1 (stereo unspecified), the AC50 was “inactive”.
With O=C(N/N=C\c1cccc(O)c1)c1ccncc1 the activity, negative = inhibition was -5.33% [at 11.4 µM] (inactive).
Clc1ccccc1-c1nc(-n2ccnc2)c2ccccc2n1 was tested, and the AC50 was 0.501 µM (active).
CC(c1ccc(Cl)cc1)n1c(-c2ccc3ccccc3n2)n[nH]c1=S (stereo unspecified) was tested, and the AC50 was 7.94 µM (active).
In the case of COc1ccc(CN(C(=O)Cc2cccs2)C(C(=O)NC2CCCC2)c2ccncc2)cc1 (stereo unspecified), the AC50 is reported as 1 µM (active).
With O=C(NNc1nc2ccccc2s1)C1CC1 the AC50 was “inactive”.
For Nc1nc(SCC(=O)Nc2ccccc2Sc2ccc(Cl)cc2)n[nH]1, the AC50 was 0.708 µM (active).
In the case of CC(=O)c1ccc(NC(=O)C2(c3ccccc3)CCOCC2)cc1, the AC50 is reported as “inactive”.
With CC(C)(S)[C@H](N)C(=O)O the activity, negative = inhibition was -0.648% [at 11.4 µM] (inactive).
In the case of CCCCCCCCCCCCCCCC[N+](C)(C)CCN(Cc1ccc(OC)cc1)c1ncccn1, the AC50 is reported as “inactive”.
O=C(c1ccc2nc3ccc(Cl)cc3c(=O)n2c1)N1CCOCC1 was tested, and the AC50 was “inactive”.
For COc1ccccc1-c1cc(Nc2ccc(F)cc2)ncn1, the AC50 was “inactive”.
For O=c1n(CCCN2CCN(c3cccc(Cl)c3)CC2)nc2ccccn12, the AC50 was “inactive”.
For CCCCn1c(NCc2ccccc2NS(=O)(=O)c2ccc(C)cc2)nc2ccccc21, the AC50 was 3.55 µM (active).
COc1ccc(-n2c(=O)c(C)nc3cnc(Oc4ccccc4)nc32)cc1 was tested, and the AC50 was 15.8 µM (active).
In the case of CS(=O)(=O)Nc1cccc(-c2cc(Nc3ccccc3)ncn2)c1, the AC50 is reported as 15.8 µM (active).
With COc1cc2c(cc1OC)CN(CC(=O)Nc1ccc3c(c1)OCO3)CC2 the AC50 was 3.55 µM (active).
With CCOc1ccc(-n2c(N)c(C(=O)NCc3cccnc3)sc2=S)cc1 the AC50 was 2 µM (active).
In the case of O=C(Cc1ccc(Cl)cc1)Nc1cccc(-c2nnc(-c3ccco3)o2)c1, the AC50 is reported as 7.94 µM (active).
For COc1ccc(-c2nnn(CC(=O)NCCc3c[nH]c4ccccc34)n2)cc1OC, the AC50 was 8.91 µM (active).
CCN(CC)c1ccc(C(=O)OCc2cc(=O)oc3cc(O)ccc23)cc1 was tested, and the AC50 was 6.31 µM (active).
In the case of COc1cc(C)ccc1OCCCOc1ccccc1Br, the activity, negative = inhibition is reported as 3.33% [at 2.29 µM] (inactive).
With C/C(=N/O)[C@@H]1C[C@H](CC(=O)O)C1(C)C the activity, negative = inhibition was -25.4% [at 11.4 µM] (inactive).
For COc1ncc2nc(-c3ccc(F)cc3)c(=O)n(Cc3ccc(F)cc3)c2n1, the AC50 was 3.16 µM (active).
For c1cncc(CNc2ccnc(-c3ccc4c(c3)OCO4)n2)c1, the AC50 was 1 µM (active).
In the case of CC(=O)Nc1c(S(=O)(=O)c2ccccc2)c2nc3ccccc3nc2n1Cc1ccccc1, the AC50 is reported as 4.47 µM (active).
In the case of Cn1c(/C(C#N)=C(\O)c2ccc(S(=O)(=O)N3CCCCC3)cc2)nc2ccccc21, the AC50 is reported as 14.1 µM (active).
With Clc1ccc(C2=C3CCCCn4c(-c5ccccc5)c[n+](c43)C2)cc1 the AC50 was “inactive”.
With C=CC[C@@H]1C=C[C@H](O/N=C2\c3cc(OC)ccc3O[C@H](c3cccc(OC)c3)[C@H]2O)[C@H](CO)O1 the activity, negative = inhibition was -80.3% [at 11.4 µM] (inactive).
NC(N)=NC[C@@H]1CCCCCCN1 was tested, and the activity, negative = inhibition was -2.73% [at 11.4 µM] (inactive).
In the case of Cc1nn(-c2ccc(Cl)cc2)c2sc(C(=O)c3c(N)n(C)c(=O)n(C)c3=O)cc12, the activity, negative = inhibition is reported as 7.37% [at 2.29 µM] (inactive).
